Results: PubChem BioAssay AID2763 (National Center for Advancing Translational Sciences (NCATS), 2010)
Inconclusive results are not listed. Entries that show only a call come without a potency. Calls of active or inactive are those of the source. The call rests on the fitted dose curve; in most records, active means well fitted inhibition curve with a large enough effect; inconclusive means small, poorly fitted or top-dose-only effect, or effect the other way; inactive means no such curve, though single readings can be large or run the other way.

Assay: Concentration response confirmation VP16 counterscreen for inhibitors of ROR gamma transcriptional activity; further: nearly all actives have a fitted effect of over 70% in size
Conditions: Drosophila S2 Gal4-VP16 UAS-luciferase, luminescence, 20 h; series mostly up to 46.1 µM
Description: NIH Molecular Libraries Probe Production Network [MLPCN] NIH Chemical Genomics Center [NCGC] MLPCN Grant: R03 DA026211-01 Assay Provider: Dan Littman, New York University Assay Overview: The retinoic acid-related orphan receptor (ROR) gamma is a transcription factor that has a central role in the differentiation of Th17 cells, a subset of T helper cells that secrete the inflammatory cytokines IL-17, IL-17F, and IL-22. Th17 cells have been implicated in graft versus host disease, autoimmune disease and asthma. ROR gamma is induced in naive T helper cells in the presence of TGF-beta combined with IL-6, IL-21, or IL-23, and thereafter directs the expression of the Th17 lineage cytokines. To identify nonspecific inhibitors, a Drosophila Schneider cell line was stably transfected with two vectors: a gene expressing a fusion of the Gal4 DNA binding domain and the transactivation domain of the viral transcription factor VP16, under the control of the metallothionine promoter and a Photinus luciferase reporter regulated by the Gal4 binding site enhancer, UAS. […] Small molecule inhibitors that inhibit components common to the RORgt and VP16 assays, such as the Gal4 DNA binding domain or the UAS luciferase reporter, will be active in both assays and thus scored as nonspecific.
Assay Protocol Summary: For screening, 600 cells in 4 uL/well were dispensed into white solid 1536-well plates (Grenier) using a solenoid-based dispenser. Following transfer of 23 nL compound or DMSO vehicle by a pin tool, the plates were incubated 1 hr at ambient temperature, and 1 uL/well copper sulfate (700 uM final concentration) was added. The plates were centrifuged 15 s at 1000 RPM and incubated 20 hr at ambient temperature. After addition of 1.5 uL Photinus luciferase detection reagent, the plates were incubated 10 min at ambient temperature and then read by an ViewLux (Perkin Elmer) to detect luminescence.
Potency means the concentration at half of the fitted maximal effect.

Row | SMILES | Potency
1 | O=C(CSc1nc2ccc(NC(=O)CSc3nnnn3Cc3ccccc3)cc2s1)Nc1ccccc1 | inactive
2 | CCn1nc(C)c(CN2CCC(n3nccc3NC(=O)c3ccc4c(c3)OCO4)CC2)c1C | inactive
3 | Cn1nnnc1NCc1ccccc1F | inactive
4 | CN1CCN(C(=O)CCN2C(=O)/C(=C\c3ccccc3F)SC2=S)CC1 | inactive
5 | CC1Oc2ccccc2N(CC(=O)NCCN2CCOCC2)C1=O (stereo not given) | inactive
6 | Cc1ccc(OCCn2cc(C(=S)N3CCCC3)c3ccccc32)cc1C | 25 µM (active)
7 | COc1ccc(CNS(=O)(=O)c2ccc3c(c2)CCN3C(=O)C2CC2)cc1 | inactive
8 | CCOC(=O)c1oc2cccc(OCC(O)CNC(C)C)c2c1C (stereo not given) | inactive
9 | CCCCc1nnc(NC(=O)CS(=O)(=O)Cc2ccccc2)s1 | inactive
10 | COC(=O)c1ccc(OCC(=O)c2ccc(O)cc2O)cc1 | 1.58 µM (active)
11 | CCOC(=O)Cn1c(CN2CCc3ccccc3C2)nc2c1c(=O)n(C)c(=O)n2C | 3.15 µM (active)
12 | OCCNc1nc2ccccc2n1-c1ncnc2sc3c(c12)CCC3 | 15.8 µM (active)
13 | COc1cc(CNS(=O)(=O)c2ccc3c(c2)CC(C)N3C(=O)C2CCC2)cc(OC)c1OC (stereo not given) | 9.96 µM (active)
14 | CC(C)(C)c1cc(C(=O)N2CCc3ccccc32)ccn1 | inactive
15 | Cc1nnc(SCC(=O)Nc2ccc(S(=O)(=O)Nc3ccc(Cl)nn3)cc2)s1 | inactive
16 | Cc1ccc(OCCCC(=O)Nc2nc3ccccc3[nH]2)cc1 | inactive
17 | CCn1cc(C(=O)O)c(=O)c2cc(F)c(N3CCN(C(=S)NC(=O)c4ccccc4C)CC3)cc21 | inactive
18 | Cc1nc2c(-c3ccc(F)cc3)cnn2c(N)c1-c1ccccc1 | 0.281 µM (active)
19 | Cc1ccc(-c2noc(CCC(=O)N(C)c3ccccc3C)n2)cc1 | inactive
20 | Cn1c(=O)[nH]c(=O)c2c1nc(NCc1ccco1)n2Cc1ccccc1Cl | inactive

Row | SMILES | Potency
21 | CC(C)CC(=O)NS(=O)(=O)c1ccc(N)cc1 | inactive
22 | CCN1C(=O)/C(=C/c2ccc(N3CCCC3)cc2)NC1=S | 9.96 µM (active)
23 | COc1cccc(Cn2c(NCc3ccco3)nc3c2c(=O)n(C)c(=O)n3C)c1 | 2.81 µM (active)
24 | Cc1cc(NC(=S)NC(=O)/C=C/c2ccc(S(=O)(=O)N3CCOCC3)cc2)ccc1Br | 11.2 µM (active)
25 | O=[N+]([O-])c1ccccc1/C=C/C=N/n1c(-c2ccccc2)n[nH]c1=S | inactive
26 | CNc1cc(C(F)(F)F)nc(-c2ccccn2)n1 | 8.88 µM (active)
27 | O=C(COc1ccccc1Cl)NCCCN1CCOCC1 | inactive
28 | CC(C)(C)S(=O)(=O)c1cnc2c(-c3ccc(Cl)cc3)cnn2c1N | 6.28 µM (active)
29 | O=C(Cn1c(=O)oc2ccc(Cl)cc21)Nc1ccon1 | inactive
30 | COc1ccccc1CNC(=O)[C@@H](NC(=O)C1CCN(C(=O)[C@@H]2CCCN2C(=O)OC(C)(C)C)CC1)C(C)C | inactive
31 | CCC(C)NC(=O)CSc1nnc(-c2cc(-c3ccc(C)cc3)nc3ccccc23)n1N (stereo not given) | inactive
32 | CCCCCCn1ccc(=N)cc1 | 11.2 µM (active)
33 | Cc1ccccc1C(=O)OC1OC(=O)C(Cl)=C1Nc1ccccc1 (stereo not given) | inactive
34 | Cc1ccc2nc(-c3ccc(NC(=O)COC(=O)c4ccc([N+](=O)[O-])o4)cc3)sc2c1 | 3.53 µM (active)
35 | Cc1ccc(C)c(/C=N/n2cc(-c3ccccc3)[nH]c2=S)c1 | 9.96 µM (active)
36 | COCCC1CCCCN1C(=O)c1cc(COc2ccc(-n3cncn3)cc2)on1 (stereo not given) | 19.9 µM (active)
37 | CCN(CC(=O)NCCc1ccc(Cl)cc1)Cc1nc2ccccc2c(=O)[nH]1 | 25 µM (active)
38 | CC(C)(C)S(=O)(=O)c1cnc2c(-c3ccc(F)cc3)cnn2c1N | 12.5 µM (active)
39 | Cc1nn(-c2ccccc2)c(C)c1C(=O)Nc1nnc(-c2ccco2)o1 | 1.25 µM (active)
40 | Cc1cccc(NC(=O)c2cc3ccccc3o2)c1 | 25 µM (active)
